Results published in PubChem BioAssay (NCATS).
Results filed as inconclusive are left out. Active and inactive are the calls of the source. The call rests on the fitted dose curve; in most records, active means well fitted curve in the direction sought with a large enough effect; inconclusive means small, poorly fitted or top-dose-only effect, or another doubt; inactive means no such curve, though single readings can be large; an effect the other way counts as inactive or inconclusive.

Assays:
[1] = Quantitative High-Throughput drug screen in 47 multiple myeloma cell lines against the NCATS MIPE library collection: JIM1_ECACC cell viability assay (AID 1918964; further: potency means the concentration at half of the fitted maximal effect); settings: JIM1 myeloma viability, CellTiter-Glo ATP luminescence, 48 h; series mostly up to 45.8 µM
Method in brief: (§1)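 Primary qHTS used for cherry-picking: cells at 500/well, library compounds for 48 h (37C, 5% CO2), luminescent ATP assay.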

[2] = Quantitative High-Throughput drug screen in 47 multiple myeloma cell lines against the NCATS MIPE library collection: INA6_PLB cell viability assay (AID 1918965; further: potency means the concentration at half of the fitted maximal effect; nearly all actives have a fitted effect of over 55% in size); settings: INA6 myeloma viability, CellTiter-Glo ATP luminescence, 48 h; series mostly up to 45.8 µM
Method in brief: (§2)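 Relative luminescence from CellTiter-Glo served as the viability signal, referenced to DMSO-treated (100%) and cell-free medium (0%) controls. Treatment lasted 48 hours at 37C with 500 cells per well.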

[3] = Quantitative High-Throughput drug screen in 47 multiple myeloma cell lines against the NCATS MIPE library collection: JJN3_DSMZ cell viability assay (AID 1918966; further: potency means the concentration at half of the fitted maximal effect; nearly all actives have a fitted effect of over 50% in size); settings: JJN3 myeloma cells viability, CellTiter-Glo ATP, 48 h; series mostly up to 45.8 µM
Method in brief: as §1

[4] = Quantitative High-Throughput drug screen in 47 multiple myeloma cell lines against the NCATS MIPE library collection: Karpas25_ECACC cell viability assay (AID 1918968; further: nearly all actives have a fitted effect of over 35% in size; further: potency means the concentration at half of the fitted maximal effect); settings: Karpas25 myeloma viability, CellTiter-Glo ATP, 48 h; series mostly up to 45.8 µM
Method in brief: as §1

[5] = Quantitative High-Throughput drug screen in 47 multiple myeloma cell lines against the NCATS MIPE library collection: KMS27_JCRB cell viability assay (AID 1918970); settings: KMS27 myeloma cells, CellTiter-Glo ATP viability, 48 h; series mostly up to 45.8 µM; further: potency means the concentration at half of the fitted maximal effect; nearly all actives have a fitted effect of over 30% in size
Method in brief: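 ATP-based viability (CellTiter-Glo luminescence) is measured in cells treated 48 h with approved and investigational drugs at 37 °C. Controls are DMSO-only wells for full viability and media-only wells for none.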

[6] = Quantitative High-Throughput drug screen in 47 multiple myeloma cell lines against the NCATS MIPE library collection: KMS12BM_JCRB cell viability assay (AID 1918971); settings: KMS12BM myeloma viability, CellTiter-Glo ATP, 48 h; series mostly up to 45.8 µM; further: potency means the concentration at half of the fitted maximal effect; nearly all actives have a fitted effect of over 35% in size
Method in brief: (§3)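 Approved and investigational drugs from MIPE 4.0 were added by pin tool to 500 cells per well. After 48 hours at 37C, ATP-based CellTiter-Glo luminescence indicated remaining viability.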

[7] = Quantitative High-Throughput drug screen in 47 multiple myeloma cell lines against the NCATS MIPE library collection: KMS12PE_JCRB cell viability assay (AID 1918972); settings: KMS12PE myeloma viability, CellTiter-Glo ATP, 48 h; series mostly up to 45.8 µM; further: potency means the concentration at half of the fitted maximal effect; nearly all actives have a fitted effect of over 30% in size
Method in brief: as §2

[8] = Quantitative High-Throughput drug screen in 47 multiple myeloma cell lines against the NCATS MIPE library collection: KMS20_JCRB cell viability assay (AID 1918973); settings: CellTiter-Glo ATP, 48 h; series mostly up to 45.8 µM; further: potency means the concentration at half of the fitted maximal effect; nearly all actives have a fitted effect of over 45% in size
Method in brief: as §1

[9] = Quantitative High-Throughput drug screen in 47 multiple myeloma cell lines against the NCATS MIPE library collection: KMS26_JCRB cell viability assay (AID 1918975); settings: KMS26 myeloma cells viability, CellTiter-Glo ATP, 48 h; series mostly up to 45.8 µM; further: potency means the concentration at half of the fitted maximal effect; nearly all actives have a fitted effect of over 45% in size
Method in brief: as §3

[10] = Quantitative High-Throughput drug screen in 47 multiple myeloma cell lines against the NCATS MIPE library collection: MMM1_PLB cell viability assay (AID 1918976); settings: MMM1 myeloma cells viability, CellTiter-Glo, 48 h; series mostly up to 45.8 µM; further: potency means the concentration at half of the fitted maximal effect; nearly all actives have a fitted effect of over 35% in size
Method in brief: (§4)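 Readout: median RLU from CellTiter-Glo after 5 min at room temperature. Preceding step was 48 h drug treatment of 500 cells/well at 37 °C, 5% CO2, with DMSO-only and media-only control wells.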

[11] = Quantitative High-Throughput drug screen in 47 multiple myeloma cell lines against the NCATS MIPE library collection: NCIH929_DSMZ cell viability assay (AID 1918978); settings: NCI-H929 myeloma viability, CellTiter-Glo ATP, 48 h; series mostly up to 45.8 µM; further: potency means the concentration at half of the fitted maximal effect; nearly all actives have a fitted effect of over 35% in size
Method in brief: as §4

[12] = Quantitative High-Throughput drug screen in 47 multiple myeloma cell lines against the NCATS MIPE library collection: OCIMY1_PLB cell viability assay (AID 1918979); settings: OCI-MY1 myeloma viability, CellTiter-Glo ATP, 48 h; series mostly up to 45.8 µM; further: nearly all actives have a fitted effect of over 35% in size; further: potency means the concentration at half of the fitted maximal effect
Method in brief: as §4

[13] = Quantitative High-Throughput drug screen in 47 multiple myeloma cell lines against the NCATS MIPE library collection: MM1S_ATCC cell viability assay (AID 1918980); settings: MM1S myeloma viability, CellTiter-Glo ATP luminescence, 48 h; series mostly up to 45.8 µM; further: potency means the concentration at half of the fitted maximal effect; nearly all actives have a fitted effect of over 45% in size
Method in brief: as §4

[14] = Quantitative High-Throughput drug screen in 47 multiple myeloma cell lines against the NCATS MIPE library collection: MM1R_ATCC cell viability assay (AID 1918981); settings: MM1R multiple myeloma cells, CellTiter-Glo viability, 48 h; series mostly up to 45.8 µM
Method in brief: as §4

[15] = Quantitative High-Throughput drug screen in 47 multiple myeloma cell lines against the NCATS MIPE library collection: H1112_PLB cell viability assay (AID 1918967; further: nearly all actives have a fitted effect of over 30% in size); settings: H1112 myeloma cells viability, ATP luminescence, 48 h; series mostly up to 45.8 µM
Method in brief: as §1

[16] = Quantitative High-Throughput drug screen in 47 multiple myeloma cell lines against the NCATS MIPE library collection: LP1_DSMZ cell viability assay (AID 1918982); settings: LP1 myeloma viability, CellTiter-Glo ATP luminescence, 48 h; series mostly up to 45.8 µM; further: nearly all actives have a fitted effect of over 35% in size
Method in brief: as §4

Measured: Potency

CC(C)c1cc(-c2n[nH]c(=O)n2-c2ccc3c(ccn3C)c2)c(O)cc1O
active: [1] 0.0148 µM | [2] 0.0264 µM | [3] 0.0418 µM | [4] 0.0209 µM | [5] 0.0264 µM | [6] 0.0372 µM | [7] 0.0332 µM | [8] 0.0296 µM | [9] 0.0372 µM | [10] 0.0743 µM | [11] 0.0209 µM | [12] 0.0469 µM | [13] 0.059 µM | [14] 0.0469 µM

Cc1nc2ccc(CN(C)c3ccc(C(=O)N[C@@H](CCC(=O)O)C(=O)O)s3)cc2c(=O)[nH]1
inactive: [15] | [4] | [12] | [16]
active: [2] 0.0418 µM | [5] 0.264 µM | [7] 0.0662 µM | [9] 9.35 µM | [10] 5.9 µM | [13] 20.9 µM
